Molecules are shown by their SMILES. Calls of active or inactive are those of the source.

A short description of assay [1]: binders of probe aFSTL3 on microarray, primary screen, stem cell growth factor project, biochemical, small-molecule microarray, fluorescence 635/667 (AID 1064).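 Also: measures binding of the biotinylated anti-FSTL3 antibody to printed compounds.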 The following applies: higher = more signal.
A short description of assay [2]: binders from COS7 lysate, DM2A8 probe, primary screen, torsin A project, cell lysate, small-molecule microarray, fluorescence 635/667 (AID 1065). The following applies: higher = more signal, COS7 lysate expressing mutant human TOR1A.
Assay [3] in a line: binders of probe aFGF2 on microarray, primary screen, stem cell growth factor project, biochemical, small-molecule microarray, fluorescence 635/667 (AID 1067).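 Also: measures binding of biotinylated aFGF2 protein to printed compounds on slides; z-score merges feature fluorescence and signal-to-noise across triplicate slides.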 As to conditions: higher = more signal.
A short description of assay [4]: binders of probe aFGF10 on microarray, primary screen, stem cell growth factor project, biochemical, small-molecule microarray, fluorescence 635/667 (AID 1071).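 Also: score merges 667 nm spot intensity and signal to noise from triplicate slides.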 The following applies: higher = more signal.
The target of assay [5] is Neurogenic locus notch homolog protein 2 (Homo sapiens) (UniProt Q04721). Briefly: Notch2 binders on small-molecule microarrays, primary screen, biochemical, small-molecule microarray, 635 nm fluorescence, stem cell growth factors (AID 1073). As to conditions: Notch2 binding, higher = more signal.
The target of assay [6] is Pro-neuregulin-1, membrane-bound isoform (Homo sapiens) (UniProt Q02297). Briefly: NRG1 binders on small-molecule microarrays, primary screen, psychiatric disease protein project, biochemical, small-molecule microarray, fluorescence 635/667 (AID 1075).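 Also: score combines 667 nm spot fluorescence with signal to noise.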 As to conditions: NRG1 binding, 635 nm fluorescence, higher = more signal.
For assay [7], the system named is Neuregulin-1 EGF-like domain. Briefly: binders of neuregulin-1 EGF-like domain, primary screen, biochemical, small-molecule microarray, 635 nm fluorescence (AID 1081).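 Also: binding of the protein to compounds printed on small-molecule microarray slides.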 The following applies: small-molecule microarray binding, higher = more signal.
Assay [8] is described as follows: FRG1 promoter luciferase signal modulators, primary screen, FRG1 inhibition for FSHD, cell-based, C2C12 myotubes, firefly/Renilla luciferase, luminescence (AID 1084). As to conditions: higher = more signal, called active from +8 up or from −8 down.
A short description of assay [9]: binders of probe aFST on microarray, primary screen, stem cell growth factor project, biochemical, small-molecule microarray, fluorescence 635/667 (AID 1086).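 Also: score merges 667 nm fluorescence with signal-to-noise of each printed compound spot.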 The following applies: higher = more signal.
Assay [10] is described as follows: binders of probe aHhip on microarray, primary screen, stem cell growth factor project, biochemical, small-molecule microarray, fluorescence 635/667 (AID 1087).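 Also: score merges spot fluorescence at 667nm with spot signal to noise ratio.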 As to conditions: higher = more signal.
In assay [11] the test system is PRMT1 (protein arginine N-methyltransferase 1). Nature of the assay: PRMT1 binders on small-molecule microarrays, primary screen, biochemical, small-molecule microarray, 635 nm fluorescence (AID 1088).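 Also: binding of Prmt1 protein to compounds spotted on small-molecule microarray slides.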 As to conditions: small-molecule microarray binding, higher = more signal.
Assay [12] can be described thus: yeast growth modulation, basal conditions, primary screen, YJM789 clinical isolate, OD600, 24 h (AID 1089).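 Also: growth of clinical yeast isolate S. cerevisiae YJM 789 seeded 1000 cells per well; test concentration not given here.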 The following applies: S. cerevisiae YJM789 growth, higher = more signal, called active from +8 up or from −8 down.
Assay [13] is described as follows: fission yeast growth modulation, primary screen, strain 972, OD600, 24 h, no modulator (AID 1090).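 Also: basal condition with compound alone and no growth modifier present; test concentration not given here.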 The following applies: S. pombe 972 growth, higher = more signal, called active from +8 up or from −8 down.
Assay [14] in a line: S. cerevisiae growth modulation with rapamycin, primary screen, strain BY4716, OD600, 96 h (AID 1091). Also: test concentration not given here. As to conditions: higher = more signal, called active from +8 up or from −8 down.
For assay [15], the target named is Torsin-1A-interacting protein 2 (Homo sapiens) (UniProt Q8NFQ8). Briefly: LULL1 binders on small-molecule microarray, primary screen, cell lysate, human LULL1 lysate, 635/667 nm fluorescence (AID 1092).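 Also: probe is lysate of COS7 cells overexpressing human LULL1; score merges per-feature 667 nm fluorescence with signal-to-noise.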 As to conditions: hLULL1 lysate binding, 635 nm fluorescence, higher = more signal.
A short description of assay [16]: E. coli growth modulation, two-sided OD650, primary screen, E. coli filamentation project, strain DRC41, 24 h (AID 1093).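 Also: MC1000 strain lacking acrAB efflux and sulA so SOS filamentation is blocked; test concentration not given here.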 The following applies: OD650, 24 h, higher = more signal, called active from +8 up or from −8 down.
Assay [17] is described as follows: small-molecule microarray binders of probe aLefty2, primary screen, biochemical, biotinylated probe, 635/667 nm fluorescence (AID 1094).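 Also: score merges spot fluorescence near 667 nm with spot signal-to-noise ratio.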 As to conditions: higher = more signal.
Assay [18] deals with Noggin (protein binding on small-molecule microarray). Briefly: Noggin binders on small-molecule microarray, primary screen, biochemical, 635/667 nm fluorescence (AID 1095).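 Also: score merges 667 nm feature fluorescence with signal to noise over triplicate slides.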 As to conditions: 635 nm fluorescence, higher = more signal.
The target of assay [19] is Neurogenic locus notch homolog protein 3 (Homo sapiens) (UniProt Q9UM47). Briefly: NOTCH3 binders on small-molecule microarray, primary screen, biochemical, 635/667 nm fluorescence (AID 1096). As to conditions: NOTCH3 binding, 635 nm fluorescence, higher = more signal.
Assay [20] in a line: small-molecule microarray binders of probe aEGFR, primary screen, biochemical, biotinylated probe, 635/667 nm fluorescence (AID 1097).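 Also: probe is a biotinylated anti-EGFR antibody binding compounds printed on slides; score combines fluorescence near 667 nm and signal to noise of each spot.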 The following applies: higher = more signal.

Chain of Neurogenic locus notch homolog protein 3 (Homo sapiens) (Q9UM47 whole entry, looked up): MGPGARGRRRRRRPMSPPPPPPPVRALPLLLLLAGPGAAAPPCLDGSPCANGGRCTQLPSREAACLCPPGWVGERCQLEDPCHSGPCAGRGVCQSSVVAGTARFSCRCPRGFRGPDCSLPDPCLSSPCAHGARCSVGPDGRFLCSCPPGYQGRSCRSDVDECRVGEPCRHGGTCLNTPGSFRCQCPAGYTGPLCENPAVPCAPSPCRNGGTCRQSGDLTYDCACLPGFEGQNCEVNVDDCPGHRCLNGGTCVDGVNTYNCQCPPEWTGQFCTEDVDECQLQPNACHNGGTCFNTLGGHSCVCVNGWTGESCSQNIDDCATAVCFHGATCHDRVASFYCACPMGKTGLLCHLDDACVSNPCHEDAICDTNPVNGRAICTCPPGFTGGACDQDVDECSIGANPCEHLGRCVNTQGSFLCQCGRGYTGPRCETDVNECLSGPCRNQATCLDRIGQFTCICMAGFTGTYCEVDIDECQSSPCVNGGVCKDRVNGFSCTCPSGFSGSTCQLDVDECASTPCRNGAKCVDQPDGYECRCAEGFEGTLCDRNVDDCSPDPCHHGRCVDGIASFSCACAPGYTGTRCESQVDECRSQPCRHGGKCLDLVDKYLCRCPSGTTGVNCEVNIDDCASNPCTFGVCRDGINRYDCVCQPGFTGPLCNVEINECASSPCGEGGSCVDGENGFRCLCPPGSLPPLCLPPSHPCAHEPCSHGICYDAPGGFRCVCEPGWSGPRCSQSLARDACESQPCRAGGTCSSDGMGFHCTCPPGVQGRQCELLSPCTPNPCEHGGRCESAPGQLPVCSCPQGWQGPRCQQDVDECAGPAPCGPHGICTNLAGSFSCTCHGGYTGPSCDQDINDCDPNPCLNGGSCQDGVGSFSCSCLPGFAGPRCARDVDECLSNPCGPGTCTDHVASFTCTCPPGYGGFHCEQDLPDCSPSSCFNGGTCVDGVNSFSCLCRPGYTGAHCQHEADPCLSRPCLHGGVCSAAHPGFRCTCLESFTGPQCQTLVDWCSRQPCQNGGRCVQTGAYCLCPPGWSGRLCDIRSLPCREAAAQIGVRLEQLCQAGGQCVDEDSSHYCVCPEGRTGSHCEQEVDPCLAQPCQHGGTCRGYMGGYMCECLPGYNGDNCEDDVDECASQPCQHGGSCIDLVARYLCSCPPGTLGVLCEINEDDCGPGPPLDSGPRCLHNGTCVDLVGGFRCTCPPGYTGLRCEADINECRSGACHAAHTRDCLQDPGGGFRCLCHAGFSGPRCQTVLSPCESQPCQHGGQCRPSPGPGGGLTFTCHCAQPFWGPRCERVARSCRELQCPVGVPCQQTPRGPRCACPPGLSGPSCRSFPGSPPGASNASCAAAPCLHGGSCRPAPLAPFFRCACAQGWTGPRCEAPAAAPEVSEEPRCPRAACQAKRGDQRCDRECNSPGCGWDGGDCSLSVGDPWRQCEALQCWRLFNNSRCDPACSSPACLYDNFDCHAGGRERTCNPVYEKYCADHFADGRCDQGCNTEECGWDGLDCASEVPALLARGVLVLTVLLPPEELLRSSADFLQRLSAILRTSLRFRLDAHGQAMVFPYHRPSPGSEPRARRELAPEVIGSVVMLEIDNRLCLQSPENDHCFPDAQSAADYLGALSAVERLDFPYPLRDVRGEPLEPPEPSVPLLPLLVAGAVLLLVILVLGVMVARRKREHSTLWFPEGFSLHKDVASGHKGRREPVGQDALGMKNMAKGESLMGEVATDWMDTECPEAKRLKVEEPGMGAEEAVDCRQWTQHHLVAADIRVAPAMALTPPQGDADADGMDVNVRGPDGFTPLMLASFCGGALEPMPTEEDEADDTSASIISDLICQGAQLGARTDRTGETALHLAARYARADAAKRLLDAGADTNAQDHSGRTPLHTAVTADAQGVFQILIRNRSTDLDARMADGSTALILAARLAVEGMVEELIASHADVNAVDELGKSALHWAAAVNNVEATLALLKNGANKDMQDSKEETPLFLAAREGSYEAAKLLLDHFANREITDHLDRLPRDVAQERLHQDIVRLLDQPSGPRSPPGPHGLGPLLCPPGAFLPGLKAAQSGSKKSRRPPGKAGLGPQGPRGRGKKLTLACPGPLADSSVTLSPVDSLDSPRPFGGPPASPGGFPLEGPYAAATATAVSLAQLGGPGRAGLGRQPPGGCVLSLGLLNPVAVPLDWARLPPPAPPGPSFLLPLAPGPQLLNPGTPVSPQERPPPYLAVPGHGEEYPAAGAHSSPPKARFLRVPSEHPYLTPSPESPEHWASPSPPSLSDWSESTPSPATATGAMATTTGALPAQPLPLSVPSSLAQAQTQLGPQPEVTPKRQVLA
Chain of Neurogenic locus notch homolog protein 2 (Homo sapiens) (Q04721 whole entry, looked up, canonical isoform): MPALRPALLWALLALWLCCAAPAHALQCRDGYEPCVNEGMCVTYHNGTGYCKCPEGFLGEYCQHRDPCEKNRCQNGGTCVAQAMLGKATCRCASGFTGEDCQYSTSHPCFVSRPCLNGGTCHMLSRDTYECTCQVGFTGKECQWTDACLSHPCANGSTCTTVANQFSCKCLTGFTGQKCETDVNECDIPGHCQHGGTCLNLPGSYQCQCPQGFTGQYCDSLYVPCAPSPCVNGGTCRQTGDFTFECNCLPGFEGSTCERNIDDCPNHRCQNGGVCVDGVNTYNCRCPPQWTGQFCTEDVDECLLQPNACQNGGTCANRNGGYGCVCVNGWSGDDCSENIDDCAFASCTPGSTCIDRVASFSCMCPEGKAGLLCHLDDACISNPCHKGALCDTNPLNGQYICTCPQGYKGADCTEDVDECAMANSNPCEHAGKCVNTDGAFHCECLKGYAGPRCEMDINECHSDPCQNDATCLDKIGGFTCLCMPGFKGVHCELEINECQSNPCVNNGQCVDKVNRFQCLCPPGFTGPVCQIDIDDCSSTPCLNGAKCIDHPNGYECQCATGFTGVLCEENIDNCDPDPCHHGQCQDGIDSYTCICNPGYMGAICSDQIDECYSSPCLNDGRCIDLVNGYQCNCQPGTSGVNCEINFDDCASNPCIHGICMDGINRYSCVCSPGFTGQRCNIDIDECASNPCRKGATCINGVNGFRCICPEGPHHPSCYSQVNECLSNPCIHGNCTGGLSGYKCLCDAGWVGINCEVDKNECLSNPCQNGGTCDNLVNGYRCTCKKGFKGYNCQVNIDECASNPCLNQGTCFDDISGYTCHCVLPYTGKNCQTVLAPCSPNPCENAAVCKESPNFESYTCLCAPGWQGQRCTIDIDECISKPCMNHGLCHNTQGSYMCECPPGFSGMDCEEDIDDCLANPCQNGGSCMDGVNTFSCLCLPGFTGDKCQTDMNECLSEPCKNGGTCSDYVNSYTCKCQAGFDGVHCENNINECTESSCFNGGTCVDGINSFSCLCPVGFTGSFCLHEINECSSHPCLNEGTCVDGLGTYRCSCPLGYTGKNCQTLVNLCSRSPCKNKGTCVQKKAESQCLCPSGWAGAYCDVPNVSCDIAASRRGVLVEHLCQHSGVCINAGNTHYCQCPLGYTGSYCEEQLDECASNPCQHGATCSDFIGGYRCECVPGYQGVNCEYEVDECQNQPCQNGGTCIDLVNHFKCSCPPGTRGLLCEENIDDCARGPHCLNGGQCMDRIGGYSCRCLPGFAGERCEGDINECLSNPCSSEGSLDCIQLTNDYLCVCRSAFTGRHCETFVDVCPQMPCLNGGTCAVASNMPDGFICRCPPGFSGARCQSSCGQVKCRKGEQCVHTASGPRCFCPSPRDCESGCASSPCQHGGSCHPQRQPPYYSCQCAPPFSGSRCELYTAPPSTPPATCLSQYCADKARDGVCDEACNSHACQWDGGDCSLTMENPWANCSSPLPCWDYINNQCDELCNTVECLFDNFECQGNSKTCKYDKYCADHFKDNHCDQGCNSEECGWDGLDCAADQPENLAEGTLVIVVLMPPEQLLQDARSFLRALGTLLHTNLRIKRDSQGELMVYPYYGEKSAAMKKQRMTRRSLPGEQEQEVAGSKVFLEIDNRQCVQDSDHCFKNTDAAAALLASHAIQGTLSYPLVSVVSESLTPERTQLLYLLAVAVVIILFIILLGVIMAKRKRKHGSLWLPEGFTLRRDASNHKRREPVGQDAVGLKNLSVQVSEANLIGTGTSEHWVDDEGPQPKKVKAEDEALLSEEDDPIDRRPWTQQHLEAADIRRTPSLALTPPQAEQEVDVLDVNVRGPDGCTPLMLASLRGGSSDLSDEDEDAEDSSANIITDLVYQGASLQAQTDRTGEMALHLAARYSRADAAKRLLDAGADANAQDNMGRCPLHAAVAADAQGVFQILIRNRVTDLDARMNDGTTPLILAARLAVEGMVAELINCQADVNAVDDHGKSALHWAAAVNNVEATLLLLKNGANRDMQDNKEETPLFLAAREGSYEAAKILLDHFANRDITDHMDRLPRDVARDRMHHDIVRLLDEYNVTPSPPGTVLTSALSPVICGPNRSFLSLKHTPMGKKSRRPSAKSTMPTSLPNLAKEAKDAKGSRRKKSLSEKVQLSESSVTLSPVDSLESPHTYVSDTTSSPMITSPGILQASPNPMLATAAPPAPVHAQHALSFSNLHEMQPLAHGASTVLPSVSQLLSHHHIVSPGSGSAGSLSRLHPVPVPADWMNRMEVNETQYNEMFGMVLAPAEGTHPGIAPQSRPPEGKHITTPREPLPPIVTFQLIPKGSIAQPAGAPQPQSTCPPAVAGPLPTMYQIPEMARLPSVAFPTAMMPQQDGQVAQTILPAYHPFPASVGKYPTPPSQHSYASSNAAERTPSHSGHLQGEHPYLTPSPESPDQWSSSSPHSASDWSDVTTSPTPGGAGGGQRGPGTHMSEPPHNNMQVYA

With `C=CCOC(=O)[C@H]1[C@@H]2C(=O)O[C@@H](c3ccccc3)[C@@H](c3ccccc3)N2[C@@H](c2ccc(OCCOC(=O)[C@H]3C[C@H]4C(=O)N[C@@H](CCCCNC(C)=O)C(=O)N4[C@H]3c3ccc(O)cc3)cc2)[C@]12C(=O)Nc1ccc(I)cc12`, the composite z-score in assay [1] is -0.37; in [2], 0.517; in assay [3] it was 0.0126; in [4], 0.169; in assay [5] it was 0.791; in [6] it was 0.349. Moreover, the composite z-score in [7] is 1.14; in assay [9] it was 1.3; in assay [10] it was 0.312; in assay [11], 1.57; in assay [15], 1.81; in [17], -0.0566. Further, the composite z-score in assay [18] is 1.5; in assay [19], 1.07; in assay [20] it was -0.0088. The z-score in assay [8] was 0.136 (inactive); in assay [12] it was 1.12 (inactive); in assay [13], -2.33 (inactive); in assay [14], 1.75 (inactive); in assay [16], -2.07 (inactive).
As to `COC(=O)C(CC#Cc1ccc2c(c1)[C@]1(C(=O)N2)[C@H](c2ccc(OCCO)cc2)N2[C@H](c3ccccc3)[C@H](c3ccccc3)OC(=O)[C@H]2[C@@H]1C(=O)N1CCc2cc(OC)c(OC)cc2C1)C(=O)OC`, the composite z-score was found to be 0.931 in assay [1]; 0.802 in assay [2]; 0.119 in assay [3]; 1.05 in assay [4]; 1.42 in assay [5]; 1.07 in assay [6]. The composite z-score amounted to 1.25 in [7]; 1.6 in assay [9]; 0.876 in [10]; 1.57 in [11]; 3.34 in assay [15]; 0.365 in [17]. Moreover, the composite z-score in assay [18] was -1.11; in assay [19], 1.07; in [20] it was 0.169. Besides, the z-score in assay [8] is 2.24 (inactive); in [12], 2.12 (inactive); in assay [13], 1.74 (inactive); in [14], 5.14 (inactive); in assay [16], 0.49 (inactive).
On to `COCCOC(=O)N1C(=O)[C@@]2(c3cc(C#Cc4ccc(OC)cc4)ccc31)[C@H](c1ccc(OCCO)cc1)N1[C@H](c3ccccc3)[C@H](c3ccccc3)OC(=O)[C@H]1[C@@H]2C(=O)N1CCN(c2ncccn2)CC1`, for which the composite z-score is -0.144 in assay [1]; 0.316 in [2]; -0.0113 in assay [3]; 0.397 in [4]; 0.926 in assay [5]; -0.318 in assay [6]. The composite z-score was 1.13 in assay [7]; 0.736 in [9]; 0.0176 in [10]; 1.55 in [11]; 1.55 in assay [15]; 0.127 in [17]. Further, the results for the composite z-score in assay [18], in [19] and in assay [20] were 1.06, 1.08 and 0.178, respectively. Also, the z-score in assay [8] was 0.598 (inactive); in [12], 2.92 (inactive); in assay [13] it was 2.3 (inactive); in assay [14] it was 7.54 (inactive); in assay [16], 0.468 (inactive).
Consider `C=CC[C@@]1(C(=O)NCCN2CCOCC2)N=C(c2ccc(OCCCO)cc2)O[C@@H]1c1ccccc1N=[N+]=[N-]`, for which the composite z-score was 1.4 in [1]; -0.355 in assay [2]; -0.119 in assay [3]; 0.686 in assay [4]; 0.322 in [5]; 1.37 in assay [6]. Further, the composite z-score in assay [7] was 1.03; in assay [9], 0.803; in assay [10], -0.0645; in [11], 0.513; in assay [15], 2.03; in assay [17], 0.293. For the same compound, the figures for the composite z-score in assay [18], in [19] and in assay [20] were 0.26, -0.483 and 0.38, respectively. Also, the z-score in [8] is 2.98 (inactive); in assay [12] it was 0.658 (inactive); in assay [13], -0.211 (inactive); in assay [14], 0.408 (inactive); in [16], -0.0403 (inactive).
In the case of `C=CC[C@]1(C(=O)NCCCOC)N=C(c2ccc(OCCCO)cc2)O[C@H]1c1ccccc1CN=[N+]=[N-]`, the composite z-score in assay [1] is 1.07; in [2] it was 0.717; in [3], -0.0981; in assay [4], 0.807; in assay [5], 1.49; in assay [6], 1.3. In addition, the composite z-score turned out to be 1.08 in assay [7]; 0.952 in [9]; 0.335 in assay [10]; 1.13 in [11]; 3.15 in assay [15]; 0.248 in [17]. Also, the composite z-score was 0.102 in assay [18], 0.854 in [19] and 0.286 in [20]. Also, the z-score in assay [8] is 0.373 (inactive); in assay [12], -1.5 (inactive); in [13], 0.998 (inactive); in [14], -1.71 (inactive); in assay [16], -0.483 (inactive).
On to `OCCCC1=CC(c2cccs2)N(Cc2cc3c(cc2Br)OCO3)CC1` (stereo not given), for which the composite z-score in [1] is 0.235; in assay [2], 0.457; in assay [3] it was -0.124; in assay [4], -0.0316; in [5], -0.242; in assay [6], 0.775. Further, the composite z-score in assay [7] was 1.04; in assay [9], -0.0026; in assay [10], -0.206; in assay [11], 0.591; in [15], 1.17; in assay [17], 0. Also, the composite z-score in assay [18] is 0.915; in assay [19] it was 0.208; in assay [20], -0.0304. In addition, the z-score in [8] was -1.86 (inactive); in assay [12], -0.678 (inactive); in assay [13] it was -1.05 (inactive); in assay [14] it was -0.274 (inactive); in [16], -0.414 (inactive).
As to `C=CCNC(=O)[C@@H]1[C@H]2C(=O)O[C@H](c3ccccc3)[C@H](c3ccccc3)N2[C@H](c2ccccc2OCCO)[C@@]12C(=O)N(C(=O)OCCOC)c1ccccc12`, the composite z-score in assay [1] was 0.599; in assay [2], 0.603; in assay [3], -0.107; in [4] it was 0.73; in [5], 1.32; in assay [6] it was 0.848. Also, the composite z-score in [7] stood at 1.29; in assay [9] it was 0.562; in assay [10], 0.621; in assay [11], 1.54; in assay [15], 2.64; in [17] it was 0.0615. Moreover, the results for the composite z-score in assay [18], in assay [19] and in assay [20] were 1.71, 0.884 and -0.0381, respectively. In addition, the z-score in [8] was -0.0386 (inactive); in [12], 2.86 (inactive); in [13], 2.29 (inactive); in assay [14], 7.26 (inactive); in assay [16], -0.442 (inactive).
As for `COc1ccc(/C=C/C=O)cc1`, the composite z-score was -0.0583 in assay [1]; 0.144 in assay [2]; -0.0982 in assay [3]; 0.19 in assay [4]; 0.173 in assay [5]; -0.802 in assay [6]. Besides, the composite z-score in assay [7] was -0.562; in [9] it was 0.0803; in [10], 0.0975; in assay [11] it was 0.722; in [15], -0.714; in assay [17], -0.15. For the same compound, the composite z-score in assay [18] was 0.775; in assay [19], 0.271; in assay [20], -0.045. For the same compound, the z-score in assay [8] is 0.599 (inactive); in assay [12], 1.17 (inactive); in assay [13], -7.83 (inactive); in [14] it was 1.01 (inactive); in [16], 0.0062 (inactive).
Regarding `O=C(c1ccccc1)N1C(=O)[C@]2(COC(c3ccc(OCCCO)cc3)=N2)Cc2ccccc21`, the composite z-score in assay [1] came out at 0.303; in assay [2], 0.863; in assay [3], 0.11; in assay [4] it was 0.879; in assay [5], 0.839; in assay [6] it was 1.72. The composite z-score was 1.34 in assay [7]; 0.647 in assay [9]; -0.266 in assay [10]; 1.53 in [11]; 3.17 in assay [15]; 0.133 in assay [17]. Moreover, the results for the composite z-score in assay [18], in assay [19] and in [20] were 0.722, 1.15 and -0.0989, respectively. The z-score in [8] is 1.23 (inactive); in assay [12], -1.84 (inactive); in assay [13] it was 0.901 (inactive); in assay [14] it was 4.51 (inactive); in assay [16], -0.178 (inactive).

These data come from PubChem BioAssay.
